BoNT F protease: inhibitors of Botulinum neurotoxin F light chain protease; Multiplex microsphere protease cleavage assay, flow cytometry; inhibition, % at 10 µM; actives 0.22% (n = 360,000); in the data active means inhibition above about 35%, passing the limit was not always enough; inconclusive means no clear call, values can overlap the other calls
BoNT A protease: inhibitors of Botulinum neurotoxin A light chain protease. multiplex microsphere protease substrate cleavage, flow cytometry. inhibition, % at 10 µM. actives 0.17% (n = 360,000). AID 588499
Bead autofluor: compound fluorescence in toxin protease inhibitor counterscreen; compound autofluorescence counterscreen, microsphere flow cytometry; stronger effect = higher value; AID 624483; actives 3.1% (n = 360,000); fluorescence intensity (no concentration beside the values); in the data active means fluorescence intensity above about 16000; inconclusive means no clear call, values can overlap the other calls
SARS 3CLpro inh: SARS-CoV 3CLpro protease inhibition; P0C6X7; recombinant SARS-CoV 3CLpro, quenched FRET peptide cleavage; inhibition, % at 6 µM; actives 0.14% (n = 290,000); AID 1706; in the data active means inhibition above about 12%
Anthrax LF prot: blocks Bacillus anthracis lethal factor protease; multiplex microsphere protease cleavage assay, LF; inhibition, % at 10 µM; P15917; actives 0.12% (n = 360,000)
Target sequence (P15917 whole entry, looked up): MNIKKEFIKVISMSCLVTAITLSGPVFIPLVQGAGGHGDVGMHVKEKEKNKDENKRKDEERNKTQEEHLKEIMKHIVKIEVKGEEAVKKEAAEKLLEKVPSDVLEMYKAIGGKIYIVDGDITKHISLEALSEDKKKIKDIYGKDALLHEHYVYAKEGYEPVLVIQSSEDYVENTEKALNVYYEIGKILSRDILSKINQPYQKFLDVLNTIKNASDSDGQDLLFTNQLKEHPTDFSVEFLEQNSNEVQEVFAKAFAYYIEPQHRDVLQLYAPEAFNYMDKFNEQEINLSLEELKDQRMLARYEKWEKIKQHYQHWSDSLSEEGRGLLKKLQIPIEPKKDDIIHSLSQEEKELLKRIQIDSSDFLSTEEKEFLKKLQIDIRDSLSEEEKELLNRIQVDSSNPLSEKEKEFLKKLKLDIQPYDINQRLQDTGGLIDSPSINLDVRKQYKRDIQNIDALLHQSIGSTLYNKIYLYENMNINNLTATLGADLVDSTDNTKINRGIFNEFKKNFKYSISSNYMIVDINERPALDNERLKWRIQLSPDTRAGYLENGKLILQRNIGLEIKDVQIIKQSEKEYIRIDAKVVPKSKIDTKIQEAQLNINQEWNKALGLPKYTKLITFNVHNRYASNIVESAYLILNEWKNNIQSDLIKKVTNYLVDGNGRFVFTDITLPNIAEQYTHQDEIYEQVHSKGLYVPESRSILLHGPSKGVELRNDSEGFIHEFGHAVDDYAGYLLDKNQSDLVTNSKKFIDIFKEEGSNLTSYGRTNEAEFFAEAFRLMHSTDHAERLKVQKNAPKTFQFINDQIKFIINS
CCHF vOTU inh: blocks the CCHF virus ovarian tumor domain protease | CCHFV vOTU protease, Pep-AMC fluorescence | inhibition, % at 11.5 µM | actives 0.55% (n = 370,000); in the data active means inhibition above about 30%
A number is an active result; n = inactive; u = inconclusive; x = not tested or not shown. This is a sample that favours compounds with a hit; in the whole collection about 3.9% have one here. Unless noted, no stated cut-off is given here; in the data, active means inhibition above about 30%; inconclusive means no clear call, values can overlap the other calls; inactive means below that.

SMILES | BoNT F protease | BoNT A protease | Bead autofluor | SARS 3CLpro inh | Anthrax LF prot | CCHF vOTU inh
Cc1ccc(NC(=O)C2CCN(C(=O)c3ccc(F)cc3)CC2)nc1 | n | n | n | x | n | n
O=C(Nc1ncc2c(n1)-c1ccccc1CC2)c1ccc(Cl)cc1 | n | n | 22185 | n | n | n
COC(=O)[C@H]1C[C@@]2(n3ccc4ccccc43)c3ccccc3N(S(=O)(=O)c3ccccc3)[C@H]2N1C(=O)CNC1CCCCC1 | x | x | x | x | x | n
COCCOC(=O)C1=C(C)NC(=O)NC1c1cn(-c2ccccc2)nc1-c1cccs1 (stereo not given) | n | n | n | n | n | n
O=C(Nc1cccc(S(=O)(=O)N2CCCCCC2)c1)c1cncc(Br)c1 | n | n | n | x | n | n
O=C1C(NS(=O)(=O)c2cccs2)=C(N2CCOCC2)C(=O)c2ccccc21 | n | n | n | n | n | n
Cc1ccc(C(=O)OCC(=O)Nc2ccc(F)c(Cl)c2)o1 | n | n | n | x | n | n
COC(=O)c1cc(NC(=O)CC2NC3CCCCC3NC2=O)cc(C(=O)OC)c1 (stereo not given) | n | n | 22818 | n | n | n
N#Cc1ccc(CN2CCN(c3ccc(S(=O)(=O)N4CCCC4)cn3)CC2)cc1 | n | n | n | x | n | n
Cc1cc(C)c(C(=O)N2CCC3(CC2)OCCO3)c(C)c1 | n | n | n | n | n | n
Cc1cc(NC(=O)c2cccnc2)ccc1Br | n | n | n | n | n | n
Cc1nc2ccccc2n1C1CC(=O)N(Cc2ccccc2)C1=O (stereo not given) | n | n | 23623 | n | n | n
CCCC1CCC(c2nc(-c3cccnc3)no2)CC1 (stereo not given) | n | u | 19821 | n | n | n
CC1CCN(CC(=O)N2c3ccccc3CCc3ccccc32)CC1 | n | n | 16766 | n | n | n
CC(C)Cc1nc2oc3c(NCC4CCCO4)ncnc3c2c2c1CCC2 (stereo not given) | n | u | 18869 | n | n | n
Clc1ccc(-c2cnc3n2CCC3)cc1 | n | u | 21764 | n | n | n
O=C1Nc2ccccc2C12Nc1ccccc1-c1nc3ccccc3n12 (stereo not given) | n | n | n | n | n | n
Cc1ccc(Nc2nc3c([nH]2)c(=O)n(C)c(=O)n3C)cc1 | n | n | 20196 | n | n | n
COc1ccc(N2C(=O)c3ccccc3NC23CCC(C)CC3)cc1 (stereo not given) | n | n | 22907 | n | n | n
CCOc1cccc2cc(C(=O)N3CCN(C/C=C/c4ccccc4)CC3)c(=O)oc12 | n | u | 16172 | n | n | n
COc1ccc2c(c1)Cc1sc(NC(=O)c3cccnc3)nc1-2 | n | n | n | n | n | n
CCc1ccc(C(=O)COC(=O)CNC(=O)c2ccco2)cc1 | n | n | n | n | n | n
C=CCn1c(O)c(C=Nc2ccc(N(CC)CC)cc2)c(=O)[nH]c1=O | n | n | n | n | n | 40
Cc1cc(OC(=O)CCNC(=O)OC(C)(C)C)c2c3c(c(=O)oc2c1)CCC3 | n | n | 22958 | n | n | n
O=C(Cn1nnc(-c2ccc(N3CCOCC3)cc2)n1)OC1CCCCC1 | n | n | 21996 | n | n | n
SMILES | BoNT F protease | BoNT A protease | Bead autofluor | SARS 3CLpro inh | Anthrax LF prot | CCHF vOTU inh
CC(C)NC(=O)N[C@H]1C[C@@H]2O[C@@H](CO)CC[C@@H]2O[C@@H]1CCc1ccc(-c2ccc(F)cc2)cc1 | x | x | x | x | x | n
CC(=O)NCCn1c(SCC(=O)NCCC2=CCCCC2)nc2ccccc2c1=O | n | n | 24653 | n | n | n
Cc1cccc(NC(=O)CN2C(=O)S/C(=C\c3ccc(-c4cccc(C(=O)O)c4C)o3)C2=O)c1 | x | x | x | n | x | n
CCCN1CN(Cc2ccco2)c2nc3ccccc3n2C1 | n | u | 18478 | n | n | n
COc1ccc2c(Cl)c(C(=O)N/N=C/c3ccc4c(c3)OCO4)sc2c1 | n | n | n | n | n | n
O=C(Nc1ccc(Cl)cc1)c1cc2nc(-c3ccco3)cc(C(F)(F)F)n2n1 | n | n | n | n | n | n
Cc1cc(S(=O)(=O)NCc2ccco2)c(C)s1 | n | n | n | n | n | n
O=C(CSc1nnc(-c2ccccn2)n1-c1ccc(Cl)cc1)Nc1ccc2c(c1)OCO2 | n | n | 22588 | n | n | n
Cc1ccccc1N1C(=O)CC(=O)NC1=O | n | n | 21951 | n | n | n
COC(=O)C1=C(C)N(Cc2ccc(C(F)(F)F)cc2)C(=NCc2cccc(C(F)(F)F)c2)NC1c1ccccc1C(F)(F)F (stereo not given) | x | x | x | x | x | n
COC(=O)c1cccc(NC(=O)/C(=C\c2ccco2)NC(=O)c2ccco2)c1 | n | n | n | x | n | n
O=C1C(Cl)=C(NCC2CCCO2)C(=O)N1Cc1ccccc1 (stereo not given) | n | u | 20284 | n | n | n
CCN(CC(=O)Nc1ccc2c(c1)OCCO2)S(=O)(=O)c1ccc(C)cc1 | n | n | 17435 | n | n | n
O=C(NCCCN1CCOCC1)c1cc(-c2ccc(F)cc2)no1 | n | n | n | n | n | n
CSc1nsc(SCC(=O)Nc2cccc(C(C)=O)c2)n1 | n | n | 21617 | n | n | n
C/C(=N\NC(=O)c1cccc(Cl)c1)c1cccc(NC(=O)C(C)C)c1 | n | n | n | n | n | n
Cc1ccc(OCC(=O)N/N=C2\CCOc3c(C)cccc32)cc1 | n | n | 22762 | n | n | n
CC(=O)c1nn(-c2ccc(C(F)(F)F)cc2)c(=O)[nH]c1=O | n | n | n | n | n | n
C=CCn1c(CNC(=O)c2ccco2)nnc1SCC(=O)c1ccccc1 | n | n | n | n | n | n
O=C(O)CCN1C(=O)/C(=C\c2ccc(-c3nc4ccccc4s3)o2)SC1=S | n | 46.7 | n | n | 40.5 | x
O=C(Nc1ccc(Cl)c(Cl)c1)c1ccccc1 | n | n | n | x | n | n
O=C(NC1CCCCC1)N(Cc1cc2cc3c(cc2[nH]c1=O)OCCO3)CC1CCCO1 (stereo not given) | n | u | 18971 | n | n | n
Cc1c(N=Cc2ccc(Br)s2)cccc1[N+](=O)[O-] | n | n | 23875 | n | n | n
CCOC(=O)c1c(C)n(O)c2ccc(Cl)cc2c1=O | n | n | 16178 | n | n | n
NC(=O)COC(=O)CCCc1nc2ccccc2s1 | n | n | 21657 | n | n | n
SMILES | BoNT F protease | BoNT A protease | Bead autofluor | SARS 3CLpro inh | Anthrax LF prot | CCHF vOTU inh
O=C(NCc1ccccc1)c1c[nH]c2cc3c(cc2c1=O)OCCO3 | n | n | 16706 | n | n | n
CC(C)C1Cc2c(C#N)c(N)sc(=S)c2CO1 (stereo not given) | n | 72 | n | n | 47 | n
Cc1nnc(SCC(=O)Nc2cccc(C(F)(F)F)c2)n1Cc1ccco1 | n | n | n | n | n | n
CC(=O)NC(Cc1ccccc1)C(=O)NC1CCN(C(=O)c2ccc([N+](=O)[O-])cc2)CC1 (stereo not given) | n | n | n | n | n | n
O=c1c2cnn(-c3ccccc3)c2nc(-c2ccco2)n1-c1ccccc1 | n | n | 22323 | n | n | n
O=C(Cc1ccccc1[N+](=O)[O-])Nc1ccc2c(c1)OCCO2 | n | n | n | n | n | n
COCc1cc(=O)[nH]c(/N=C(\N)Nc2ccc(C)cc2)n1 | n | u | 21003 | n | n | n
CCn1c(SCC(=O)N2CCN(c3ccccc3)CC2)nnc1-c1cc2cc(Cl)ccc2o1 | n | u | 22674 | n | n | n

Source: PubChem BioAssay (several laboratories)
